About 83,000 compounds went through this panel and 20% of them were active in at least one assay; those are over-represented in the sample as a whole.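 48-hour exposure, single concentration, 96-well plates; percent growth endpoint where 0 means no net growth. Active: below 10.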 The source made the active and inactive calls.

The first assay deals with PC-3 prostate. As to the kind of experiment: NCI-60 one-dose screen, 48 h (100 = growth as untreated, 0 = no growth, -100 = all killed). Particulars: 10 µM unless noted.
Turning to `CC1=CCC2C1CC=C(C)C(CC[C@H]1[C@@](C)(O)CCC3OC(C)(C)[C@H](OC(=O)c4ccccc4)CC[C@@]31C)C2(C)C` (some centres not stated), the growth is 26.2% (inactive).

In the case of `CC(=O)C1CCC2C3CC(C)=C4CC(O)CCC4(C)C3CCC12C` (configuration not stated), the growth is 88.2% (inactive).

As to `CCCCCCCCCCCCCC`, the growth is 88.1% (inactive).

With `CCN(CCC#N)c1ccccc1`, the growth is 90.8% (inactive).

Turning to `O=S1(=O)NCCCN1CCNc1nccc(-c2c(-c3cccc(O)c3)nc3sccn23)n1`, the growth is 106% (inactive).

Take `COc1ccc(-c2conc2-n2nc(-c3ccccc3)nc2-c2ccccc2)cc1`: the growth was 95.6% (inactive).

With `COc1ccccc1CNCCCN1C(=O)c2ccc3c4c(ccc(c24)C1=O)C(=O)N(CCCCNCCCN)C3=O`, the growth is 43.7% (inactive).

Take `Cc1ccc(C(=O)CC(=O)C(F)(F)C(F)(F)C(F)(F)F)s1`: the growth is 92.8% (inactive).

For `O=C1CCCN1C(O)CCN(Cc1ccccc1)Cc1ccc(Cl)cc1` (configuration not stated), the growth is 95.1% (inactive).

Take `Nc1c(N)c2ccccc2c2ccccc12`: the growth was 89.5% (inactive).

For `CCOC(=O)C1=C(C)NC(=S)NC1c1ccccc1` (configuration not stated), the growth is 115% (inactive).

On to `CCOC(=O)C1=C(C(=O)OCC)N(c2cc(OC)c(OC)c(OC)c2)C(N)=C(C#N)C1c1cc(=O)[nH]c2ccccc12` (configuration not stated), for which the growth is 123% (inactive).

`CC(=O)Nc1ccc(/C=N/N2CCCCCC2)cc1`: the growth was 109% (inactive).

With `CCOC(=O)c1cnc(SCC)nc1SC#N`, the growth was 91.7% (inactive).

For `COc1cc(OC)c(C(=O)/C=C/c2cccc(OC(C)=O)c2)cc1CC=C(C)C`, the growth was 36% (inactive).

In the case of `COc1cc2ccc(C(C)=O)cc2cc1OC`, the growth was 91.2% (inactive).

As to `CN1CCCN(CCNc2nccc(-c3c(-c4cccc(O)c4)nc4sccn34)n2)S1(=O)=O`, the growth is 30.3% (inactive).

For `CCN(CC)c1ccc(/C=C2/NC(=O)NC2=O)cc1`, the growth was 65.8% (inactive).

For the compound `CCOC(=O)c1ccc2c(c1)[n+](=O)c(C(=O)c1ccc3ccccc3c1)c(C(F)(F)F)n2[O-]`, the growth was -99.2% (active).

The next assay relates to SK-MEL-5 melanoma. The assay is described as above. As to conditions: 10 µM unless noted.
`COc1cc(C2CC(=O)Nc3c2cnn3C)cc(OC)c1OC` (configuration not stated): the growth was 105% (inactive).

With `C=C(c1ccc(C(=O)NCCCn2ccnc2)cc1)c1cc2c(cc1C)C(C)(C)CCC2(C)C`, the growth was 0.58% (active).

With `Nc1c(Br)cc2c(c1Br)Cc1cc(Cl)ccc1-2`, the growth was 90.5% (inactive).

For `CCCCCCCCCCCCNC(=O)N[C@H](C(=O)N[C@H]1/C=C/CCNC(=O)/C=C/[C@H](C)NC1=O)C(C)C`, the growth was -100% (active).

As to `C=C(C)[C@@H]1CC[C@]2(C(=O)NS(=O)(=O)c3ccccc3)CC[C@]3(C)[C@H](CC[C@@H]4[C@@]5(C)CC[C@H](OC(=O)NS(=O)(=O)c6ccccc6)C(C)(C)[C@@H]5CC[C@]43C)[C@@H]12`, the growth is -24.6% (active).

As to `FC(F)(F)c1cc(-c2nnc3n2N=C(Cl)CS3)cc(C(F)(F)F)c1`, the growth is 98.9% (inactive).

On to `Cc1cc(-c2ccccc2)on1`, for which the growth was 109% (inactive).

As to `CNC(=O)c1c(NC(=O)c2cccc(C(F)(F)F)c2)sc2c1CCC(=O)C2`, the growth is -68.3% (active).

Turning to `COc1ccccc1/C=C/C(=O)CCC(=O)O`, the growth is 109% (inactive).

In the case of `NNc1ccc(S(N)(=O)=O)cc1`, the growth is 100% (inactive).

For the compound `CCc1c(C)c2ccc(O)c(-c3cc(-c4ccccc4)c(C#N)c(=O)[nH]3)c2oc1=O`, the growth was 94.7% (inactive).

On to `O=C1OCC2=C1C(c1ccccc1)c1cc3c(cc1N2CCO)OCO3` (configuration not stated), for which the growth was -12.3% (active).

As for `CCCCCCCCCCCCNC(=O)N[C@H](C(=O)N[C@H]1/C=C/OCCNC(=O)/C=C/[C@H](C(C)C)NC1=O)C(C)C`, the growth is 46.1% (inactive).

`COc1ccc(-n2nc(C(=O)Nc3ccc(F)cc3)nc2-c2cc(OC)c(OC)c(OC)c2)cc1`: the growth is 80.3% (inactive).

In the case of `COc1ccc2c(c1)OC1=C(C(=O)OC1)C2c1cc(OC)c2c(c1)OCCO2` (configuration not stated), the growth is -17.7% (active).

Regarding `O=S1(=O)NCCN1CCNc1nccc(-c2c(-c3cccc(O)c3)nc3sccn23)n1`, the growth was 94.4% (inactive).

Regarding `O=C(CC(=O)C(F)(F)C(F)(F)C(F)(F)F)c1cc2ccccc2o1`, the growth is 106% (inactive).

For the compound `Clc1cc2nc(-c3ccccc3)c(-c3ccccc3)nc2cc1Cl`, the growth was 89.4% (inactive).

With `CC(C)(C)c1ccc(C(=O)Nc2sc3cc(O)ccc3c2C(N)=O)cc1`, the growth is 96.6% (inactive).

In the case of `CC1=CCC2C1CC=C(C)C(CC[C@H]1[C@@](C)(O)CCC3OC(C)(C)[C@H](OC(=O)c4ccccc4)CC[C@@]31C)C2(C)C` (some centres not stated), the growth is 79.9% (inactive).

As for `CC(=O)C1CCC2C3CC(C)=C4CC(O)CCC4(C)C3CCC12C` (configuration not stated), the growth was 99.4% (inactive).

As to `CCCCCCCCCCCCCC`, the growth was 108% (inactive).

For `CCN(CCC#N)c1ccccc1`, the growth was 111% (inactive).

For `O=S1(=O)NCCCN1CCNc1nccc(-c2c(-c3cccc(O)c3)nc3sccn23)n1`, the growth was 74.2% (inactive).

Turning to `COc1ccc(-c2conc2-n2nc(-c3ccccc3)nc2-c2ccccc2)cc1`, the growth is 101% (inactive).

`COc1ccccc1CNCCCN1C(=O)c2ccc3c4c(ccc(c24)C1=O)C(=O)N(CCCCNCCCN)C3=O`: the growth was -97.1% (active).

Regarding `Cc1ccc(C(=O)CC(=O)C(F)(F)C(F)(F)C(F)(F)F)s1`, the growth is 106% (inactive).

As to `O=C1CCCN1C(O)CCN(Cc1ccccc1)Cc1ccc(Cl)cc1` (configuration not stated), the growth was 106% (inactive).

As to `Nc1c(N)c2ccccc2c2ccccc12`, the growth was 107% (inactive).

Turning to `CCOC(=O)C1=C(C)NC(=S)NC1c1ccccc1` (configuration not stated), the growth was 103% (inactive).

Turning to `CCOC(=O)C1=C(C(=O)OCC)N(c2cc(OC)c(OC)c(OC)c2)C(N)=C(C#N)C1c1cc(=O)[nH]c2ccccc12` (configuration not stated), the growth is 95.9% (inactive).

As for `CC(=O)Nc1ccc(/C=N/N2CCCCCC2)cc1`, the growth is 106% (inactive).

As to `CCOC(=O)c1cnc(SCC)nc1SC#N`, the growth is 126% (inactive).

For `COc1cc(OC)c(C(=O)/C=C/c2cccc(OC(C)=O)c2)cc1CC=C(C)C`, the growth is 64.2% (inactive).

Regarding `COc1cc2ccc(C(C)=O)cc2cc1OC`, the growth is 96.5% (inactive).

Consider `CN1CCCN(CCNc2nccc(-c3c(-c4cccc(O)c4)nc4sccn34)n2)S1(=O)=O`, for which the growth was 37.7% (inactive).

For the compound `CCN(CC)c1ccc(/C=C2/NC(=O)NC2=O)cc1`, the growth is -7.83% (active).

As to `CCOC(=O)c1ccc2c(c1)[n+](=O)c(C(=O)c1ccc3ccccc3c1)c(C(F)(F)F)n2[O-]`, the growth is -100% (active).

Source of the values: PubChem BioAssay (NCI).
